Inconclusive results are not listed. The source made the active and inactive calls. Calls follow the shape of the dose curve; as a rule, active = well fitted inhibition curve with a large enough effect; inconclusive = small, poorly fitted or top-dose-only effect; inactive = flat fitted curve, though single readings scatter.
What was measured:
Experiment in all cases: qHTS profiling for inhibitors of Plasmodium falciparum proliferation (AID 504749); also: nearly all actives have a fitted effect of over 60% in size
Details in all cases: P. falciparum in erythrocytes, SYBR Green DNA, 72 h; series mostly up to 28.7 µM
AS120 = system: AS120
In short: (§1)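 SYBR Green fluorescence of parasite DNA, read after lysis and overnight dark incubation, measured growth over 72 h in erythrocyte culture at 0.3% parasitemia and 2.5% hematocrit. Data normalised to DMSO and 0.29 uM artemisinin, with plate-drift correction.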

ATS189 = system: ATS189
In short: as §1

ATS95 = system: ATS95
In short: as §1

C2A = system: C2A
In short: as §1

CP185 = system: CP185
In short: as §1

CP191 = system: CP191
In short: as §1

CP192 = system: CP192
In short: as §1

CP194 = system: CP194
In short: as §1

CP201 = system: CP201
In short: as §1

CP203 = system: CP203
In short: as §1

Measured: Potency
Potency is read from the fitted curve at half-maximal effect.

C[N+](C)(C)CCCCCC[N+](C)(C)C
inactive: all assays above

CC(=O)O[C@]1(C(C)=O)CC[C@H]2[C@@H]3C=C(Cl)C4=CC(=O)[C@@H]5C[C@@H]5[C@]4(C)[C@H]3CC[C@@]21C
inactive: ATS189 | CP185

O=C(O)c1c(Cl)c(Cl)c(Cl)c(Cl)c1-c1c2cc(I)c(=O)c(I)c-2oc2c(I)c(O)c(I)cc12
inactive: all assays above

COc1ccccc1N1CCN(CCCNc2cc(=O)n(C)c(=O)n2C)CC1
inactive: all assays above

CN(C)CCC(c1ccccc1)c1ccccn1 (configuration not stated)
inactive: AS120 | ATS189 | C2A | CP191 | CP201

Cc1cccc(C)c1OCC(C)N (configuration not stated)
inactive: ATS189 | C2A | CP185 | CP192 | CP201

CCCCCN(C)CCC(O)(P(=O)(O)O)P(=O)(O)O
inactive: all assays above

CCCCC1C(=O)N(c2ccccc2)N(c2ccccc2)C1=O
inactive: CP203

O=C1Nc2ccc(Cl)cc2C(C#CC2CC2)(C(F)(F)F)O1 (configuration not stated)
not listed: AS120 | CP194
inactive: all other assays above

COc1ccc(Cc2nccc3cc(OC)c(OC)cc23)cc1OC
inactive: all assays above

CC1(C)O[C@H]2C[C@@H]3[C@H]4CCC5=CC(=O)C=C[C@]5(C)[C@@]4(F)[C@@H](O)C[C@]3(C)[C@]2(C(=O)CO)O1
not listed: AS120
inactive: all other assays above

O=C1NC(=O)C(c2ccccc2)(c2ccccc2)N1
inactive: all assays above

CCN(CC)CCOC(=O)c1ccc(N)cc1
inactive: all assays above

CC/C(=C(\c1ccccc1)c1ccc(OCCN(C)C)cc1)c1ccccc1
inactive: CP192 | CP203

CC1=C(/C=C/C(C)=C/C=C/C(C)=C/C(=O)Nc2ccc(O)cc2)C(C)(C)CCC1
active: AS120 10 µM | ATS189 7.94 µM | CP191 7.94 µM | CP192 9.53 µM | CP194 13.5 µM

CCOC(=O)O[C@]1(C(=O)OCCl)CC[C@@H]2[C@H]3CCC4=CC(=O)C=C[C@]4(C)[C@@H]3[C@@H](O)C[C@@]21C
inactive: all assays above

Clc1ccc(Cn2c(CN3CCCC3)nc3ccccc32)cc1
inactive: all assays above

COCCCCC(=NOCCN)c1ccc(C(F)(F)F)cc1
inactive: CP192

O=C1NCC2(CCN(CCc3ccccc3)CC2)O1
inactive: all assays above

NC(N)=Nc1nc(CSCC/C(N)=N/S(N)(=O)=O)cs1
inactive: all assays above

CCCNC(=O)NS(=O)(=O)c1ccc(Cl)cc1
inactive: all assays above

CCN(CC)C(=O)c1ccc(O)c(OC)c1
inactive: all assays above

O=C(O)Cc1cccc2ccccc12
inactive: all assays above

CCN1CCC[C@H]1CNC(=O)c1cc(S(N)(=O)=O)ccc1OC
inactive: all assays above

O=c1[nH]cnc2c1ncn2[C@H]1CC[C@@H](CO)O1
not listed: CP191
inactive: all other assays above

C[C@@H](O)[C@H]1C(=O)N2C(C(=O)O)=C(S[C@@H]3CN[C@H](C(=O)N(C)C)C3)[C@H](C)[C@H]12
inactive: all assays above

CC(=O)c1ccc(S(=O)(=O)NC(=O)NC2CCCCC2)cc1
inactive: all assays above

CCN(CC)CCNC(=O)c1ccc(N)cc1
inactive: all assays above

NCCS
inactive: all assays above

Cc1cnc(C(=O)O)c[n+]1[O-]
inactive: all assays above

O=C(O)c1cc(-c2ccccc2)nc2ccccc12
inactive: all assays above

CC(=O)CCCCn1c(=O)c2c(ncn2C)n(C)c1=O
inactive: all assays above

O=C(NCCN1CCOCC1)c1ccc(Cl)cc1
inactive: all assays above

CC(=O)N[C@@H](CS)C(=O)O
inactive: all assays above

From PubChem BioAssay (NCATS)
